Results filed as inconclusive are left out. The source made the active and inactive calls. The call rests on the fitted dose curve; in most records, active means well fitted inhibition curve with a large enough effect; inconclusive means small, poorly fitted or top-dose-only effect; inactive means no such curve, though single readings can be large or run the other way.
What follows are molecules tested against Luciferin 4-monooxygenase (Photinus pyralis) (UniProt P08659) (assay: FLuc inhibitory activity for the follow-up compounds in a biochemical assay with an in-house formulation of detection reagent). Settings: purified FLuc, luminescence; series mostly up to 25.6 µM; activity change, negative = inhibition: at the top concentration.
Sequence of Luciferin 4-monooxygenase (Photinus pyralis) (P08659 whole entry, looked up): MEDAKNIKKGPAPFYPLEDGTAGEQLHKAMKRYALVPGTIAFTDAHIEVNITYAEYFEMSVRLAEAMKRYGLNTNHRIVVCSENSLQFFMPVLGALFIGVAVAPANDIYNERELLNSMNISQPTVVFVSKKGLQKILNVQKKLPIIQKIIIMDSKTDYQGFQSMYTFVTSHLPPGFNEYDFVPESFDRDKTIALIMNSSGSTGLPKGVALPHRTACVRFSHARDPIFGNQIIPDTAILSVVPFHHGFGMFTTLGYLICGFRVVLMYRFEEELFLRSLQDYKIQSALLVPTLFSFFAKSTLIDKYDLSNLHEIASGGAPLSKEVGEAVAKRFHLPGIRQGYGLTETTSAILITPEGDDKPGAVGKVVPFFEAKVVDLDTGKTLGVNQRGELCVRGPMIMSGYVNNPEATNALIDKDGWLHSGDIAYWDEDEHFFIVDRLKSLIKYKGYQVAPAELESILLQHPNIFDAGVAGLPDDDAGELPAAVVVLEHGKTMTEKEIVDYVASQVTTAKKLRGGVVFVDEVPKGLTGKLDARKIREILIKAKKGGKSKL
Description: NCGC Assay Overview: Firefly (Photinus pyralis) luciferase is one of the most commonly used transcriptional reporters. It is considered one of the more dynamically responsive reporters - that is, responsive to changes in reporter transcription - as it requires no post-translational modifications and is enzymatically active directly after protein synthesis (Wood, 1998). With no endogenous expression in mammalian cells and without the requirement of external excitation, it offers very little background signal, thus generally providing excellent signal to background for most assays. Previous profiling work to determine the prevalence of compounds that affect FLuc enzymatic activity (PubChem AID 411) identified that ~3% of the MLSMR library (then at ~72K) inhibited FLuc (Auld et al., 2008). […] Of the compounds identified in this profile that inhibited FLuc, 151 compounds were selected for further analysis, in an effort to better understand their mode of inhibiting FLuc. The assay described here was to determine the activity of the compounds in a FLuc assay that used an in-house formulation of detection reagent.
NCGC Assay Protocol Summary: Reagents: 300mM Tris-HCl, 300mM Trizma base, 300mM MgCl, 1% Triton-X100, 5mM DTT, 500uM Coenzyme A trilithium salt (Sigma #C3019),450uM ATP (Sigma #A7699), 1mM D-luciferin sodium salt monohydrate (Biosynth #L8240); 10nM P. pyralis luciferase (Sigma #L9506) Control compounds used were two known firefly luciferase inhibitors (3-(5-(3-chlorophenyl)-1,2,4-oxadiazol-3-yl)benzoic acid and 5-(2-fluorophenyl)-3-phenyl-1,2,4-oxadiazole), and DMSO. Assay Summary: Six microliters of buffer containing firefly luciferase (final concentrations: 50mM Tris acetate, 10nM P. pyralis luciferase) are dispensed into each well of a Greiner white, solid-bottom 1536-well format plate using a flying reagent dispenser (FRD). These assay plates were then treated with 23nL of compound or DMSO using a Kalypsys pin tool, which allows for delivery of a 12-point intraplate titration of each compound to the assay plate (quantitative HTS), with final compound concentrations ranging from approximately ~25uM to 0.1nM. Three microliters of 3X in-house detection reagent was then delivered by FRD to each well (final concentrations in assay: 300mM Tris-HCl, 300mM Trizma base, 300mM MgCl, 1% Triton-X100, 5mM DTT, 500uM Coenzyme A trilithium salt, 450uM ATP, 1mM D-luciferin sodium salt monohydrate). Luciferase activity was then measured using a ViewLux CCD imager (PerkinElmer), with an average exposure time of 2-30 seconds (2X binning, medium/high gain).

Potency, active:
Cc1ccc(C(=O)O/N=C(\N)c2ccccn2)c(Cl)c1 0.0619 µM, Cc1ccc2sc(-c3ccc(N)cc3)nc2c1 6.19 µM, CCOc1ccc2nc(NC(=O)c3ccoc3C)sc2c1 4.91 µM, Nc1ccc(-c2nc3cc(N)ccc3s2)cc1 8.74 µM, COc1ccc2nc(NC(=O)c3ccc([N+](=O)[O-])o3)sc2c1 9.8 µM, CC(C)(C)C(=O)Nc1ccc(-c2nc3ccccc3s2)cc1 0.0219 µM, COc1ccc2nc(NC(=O)CCc3nc(-c4ccccc4F)no3)sc2c1 6.94 µM, Nc1ccc2nc(-c3ccccc3)sc2c1 2.19 µM, Nc1ccc(-c2nc3ccc(N)cc3s2)cc1 4.91 µM, CCOc1ccc(C(=O)Nc2ccccc2C(=O)O)cc1 6.94 µM, COc1ccc2nc(NC(=O)c3cnccn3)sc2c1 4.38 µM, O=C(Nc1ccc(-c2nc3ccccc3s2)cc1)C1=COCCO1 2.46 µM

Activity change, negative = inhibition, inactive:
Cc1ccc2sc(-c3ccc(NC(=O)c4cc(-n5cnnc5)ccc4Cl)cc3)nc2c1 43.4%, Nc1ccccc1C(=O)Nc1cccc(C(=O)O)c1 -2.97%, COc1cc(OC)cc(C(=O)Nc2ccc(-c3nc4ccccc4s3)c(C)c2)c1 -18.6%, COc1ccc(CC(=O)Nc2cccc(C(=O)Nc3ccccc3C(=O)O)c2)cc1OC 6.03%, CC(=O)Oc1ccc(C(=O)Nc2ccccc2C(=O)Nc2ccc(C(=O)O)cc2)cc1 -24.4%, O=C(Nc1ccccc1C(=O)O)c1cccc(S(=O)(=O)N2CCCC2)c1 -18.7%, CN(C)S(=O)(=O)c1ccc(C(=O)Nc2ccccc2C(=O)O)cc1 -6.75%, Cc1ccc(C(=O)Nc2cccc(C(=O)O)c2)cc1S(=O)(=O)N1CCOCC1 -8.83%, O=C(Cc1ccccc1)Nc1ccccc1C(=O)Nc1ccc(C(=O)O)cc1 -19.1%, CCOc1c(Cl)cc(C(=O)Nc2ccccc2C(=O)O)cc1Cl -14.5%, COc1ccc2nc(NC(=O)c3ccc(NS(=O)(=O)c4cccs4)cc3)sc2c1 45.8%, Cc1c(NS(C)(=O)=O)cccc1-c1nc2ccccc2s1 4.59%, CC(=O)Nc1cccc(-c2nc3ccccc3s2)c1C -10.4%, O=C(O)c1ccccc1NC(=O)c1ccccc1Nc1ccccc1 -3.26%, CC(C)(C)NC(=O)c1ccccc1-c1nc2ccccc2s1 16.5%, Cc1ccc(C(=O)Nc2cccc(C(=O)O)c2)cc1S(=O)(=O)N1CCCC1 -19.5%, COc1ccccc1C(=O)Nc1ccc(C(=O)O)cc1 -16.7%, Cc1ccc(NS(=O)(=O)c2ccc(Cl)c(C(=O)Nc3cccc(C(=O)O)c3)c2)cc1 -3.21%, O=C(Nc1cccc(-c2nc3ccccc3s2)c1)c1cc(-n2cnnc2)ccc1Cl 12.7%, COc1ccc2nc(NC(=O)c3ccc(S(=O)(=O)N4CCCC(C)C4)cc3)sc2c1 (stereo not given) -0.118%, O=C(O)c1ccc(NC(=O)c2ccccc2NC(=O)c2ccccc2Br)cc1 -14%, O=C(Nc1ccccc1C(=O)O)c1cccc(C(=O)Nc2ccccc2C(=O)O)c1 -16.8%, COc1ccc2nc(NC(=O)Cc3cccs3)sc2c1 -18.1%, O=C(O)c1cccc(NC(=O)c2ccccc2NC(=O)c2ccccc2F)c1 -13.8%, COc1ccc(-c2cccc(C(=O)Nc3cccc(C(=O)O)c3)c2)cc1 -0.002%, COc1ccc(C(=O)Nc2nc3ccc(OC)cc3s2)cc1 -5.76%, COc1ccccc1C(=O)Nc1ccc(C(=O)Nc2ccccc2C(=O)O)cc1 -5.34%, O=C(Nc1ccccc1C(=O)O)c1cccc(NC(=O)c2ccco2)c1 -15.2%
